Data published in PubChem BioAssay.
Active and inactive are the calls of the source.

Legend:
Albumin (Bos taurus) = Albumin (Bos taurus) (UniProt P02769); test: compounds binding labelled BSA control protein – biochemical, small-molecule microarray, Alexa647 label, 635/667 nm fluorescence, artefact control for SMM control protein annotation, profiling panel (AID 1118); conditions: BSA-A647 binding, fluorescence 635 nm, higher = more signal;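 further: score merges 667 nm emission intensity and signal-to-noise per printed compound spot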
[1] = probe aXIP binding to arrayed compounds – biochemical, NeuroSMM set, 635/667 nm fluorescence, primary screen (AID 1119); conditions: small-molecule microarray, higher = more signal, called active from +8 up or from −8 down;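 further: probe is the protein aXip251-270 applied at 1 µg/mL to compound-printed slides; binding of probe to printed compounds measured as 667 nm fluorescence plus signal to noise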
[2] = probe aNOTCH3 binding on compound microarray – biochemical, small-molecule microarray, 635/667 nm fluorescence, primary screen (AID 1120); conditions: higher = more signal;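 further: probe is a biotin-tagged antibody raised against NOTCH3 rather than NOTCH3 protein; score merges spot fluorescence near 667 nm with spot signal to noise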
[3] = probe aNOTCH2 binding on compound microarray – biochemical, small-molecule microarray, 635/667 nm fluorescence, primary screen (AID 1121); conditions: higher = more signal;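 further: score merges feature fluorescence read at 667 nm with its signal to noise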
[4] = biological target: Carbonic anhydrase 2 (Homo sapiens) (UniProt P00918); test: compounds binding carbonic anhydrase 2 – biochemical, small-molecule microarray, Alexa647-labelled CAII, profiling panel (AID 1122); conditions: CAII-A647 binding fluorescence, higher = more signal
[5] = COS7 lysate on small-molecule microarray, probe aHis, 635 nm (AID 1123); conditions: COS7 cell lysate, fluorescence, higher = more signal;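 further: z-score combines 667nm fluorescence intensity with signal-to-noise per printed compound spot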
[6] = probe aLAP1 signal on lysate-treated microarray – cell lysate, small-molecule microarray, COS7 lysate, primary screen (AID 1124); conditions: probe aLAP1, fluorescence, higher = more signal;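 further: lysate comes from COS7 cells expressing LAP1 and is applied at 0.3 µg/mL; score merges spot fluorescence near 667 nm with signal-to-noise over triplicate slides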
Sam68 (KHDRBS1) = test: compounds binding KHDRBS1 protein – biochemical, small-molecule microarray, 635 nm fluorescence, primary screen (AID 1125); conditions: higher = more signal;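 further: score merges 667 nm channel intensity with signal to noise over triplicate slides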
[7] = test system: Chordin-like protein 2 (CHRDL2); test: compounds binding chordin-like 2 – biochemical, small-molecule microarray, 635 nm fluorescence, primary screen (AID 1126); conditions: fluorescence 635 nm, higher = more signal;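 further: printed compound slides probed with Chrdl2 protein at 4 µg/mL for 1 h at 4 C; score merges 667 nm emission intensity with signal to noise over three replicate slides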
[8] = biological target: Concanavalin-A (Canavalia ensiformis) (UniProt P02866); test: compounds binding concanavalin A lectin – biochemical, small-molecule microarray, Alexa647 label, 635 nm, artefact control for SMM control protein annotation, primary screen (AID 1127); conditions: ConA-A647 binding fluorescence, higher = more signal;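 further: z combines 667 nm emission intensity with signal-to-noise across three replicate slides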
[9] = compounds binding Alexa647 anti-His antibody – biochemical, small-molecule microarray, 635 nm fluorescence, artefact control for SMM control protein annotation, primary screen (AID 1128); conditions: higher = more signal;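 further: score merges feature fluorescence with signal-to-noise for each printed compound spot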
[10] = test system: Human papillomavirus type 1a E7 protein (residues 1-88); test: HPV1a E7 small-molecule binders, primary screen, biochemical, small-molecule microarray, residues 1-88, 635 nm (AID 1129); conditions: small-molecule microarray binding, fluorescence 635 nm; higher = more signal
[11] = biological target: Focal adhesion kinase 1 (Homo sapiens) (UniProt Q05397); test: PTK2 protein binding on printed compound slides – biochemical, small-molecule microarray, 635/667 nm fluorescence, BSA, DTT, primary screen (AID 1130); conditions: 635 nm fluorescence, higher = more signal;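 further: composite of spot emission at 667 nm and signal to noise over triplicate slides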
[12] = test system: Fibrinogen (Alexa647-labelled); test: Alexa647-fibrinogen binding to printed small molecules – biochemical, small-molecule microarray, 635/667 nm fluorescence, artefact control for SMM control-protein annotation, profiling panel (AID 1131); conditions: fibrinogen-A647 binding fluorescence, higher = more signal;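 further: z-score merges 667 nm fluorescence with per-spot signal-to-noise over triplicate slides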
[13] = biological target: Follistatin (Homo sapiens) (UniProt P19883); test: FST protein binding to printed compounds – biochemical, small-molecule microarray, 635/667 nm fluorescence, primary screen (AID 1132); conditions: 635 nm fluorescence, higher = more signal
[14] = biological target: Fibroblast growth factor 2 (Homo sapiens) (UniProt P09038); test: basic fibroblast growth factor binding to printed compounds – biochemical, small-molecule microarray, 635/667 nm fluorescence, primary screen (AID 1133); conditions: FGF2, fluorescence 635/667, higher = more signal
[15] = JC-1 mitochondrial potential readout, lung cancer cells – cell-based, A549, JC-1 fluorescence, basal, 24 h, 100 nL, profiling panel (AID 1138); conditions: higher = more signal;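 further: A549 lung adenocarcinoma cells under basal conditions with no added stimulus; test concentration not given here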
Lefty1 = Lefty1 protein binding to printed compounds – biochemical, small-molecule microarray, 635/667 nm fluorescence, primary screen (AID 1139); conditions: fluorescence 635/667, higher = more signal
[16] = test system: wheat germ agglutinin (Triticum aestivum), Alexa647-labelled; test: Alexa647-WGA lectin binding to printed small molecules – biochemical, small-molecule microarray, 635/667 nm fluorescence, artefact control for SMM control-protein annotation, profiling panel (AID 1140); conditions: WGA-A647 binding, 635 nm fluorescence, higher = more signal;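 further: score merges 667 nm feature emission with signal to noise over triplicate slides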
[17] = biological target: Luciferin 4-monooxygenase (Photinus pyralis) (UniProt P08659); test: inhibition of purified Photinus pyralis luciferase – biochemical, luminescence, purified enzyme, 2006 set, primary screen (AID 1141); conditions: purified firefly luciferase, SteadyGlo luminescence, 30 min; higher = more signal, called active from +8 up or from −8 down;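 further: cell-free assay with purified firefly luciferase at 100 ng per well in PBS; test concentration not given here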
Sequence of Luciferin 4-monooxygenase (Photinus pyralis) (P08659 whole entry, looked up): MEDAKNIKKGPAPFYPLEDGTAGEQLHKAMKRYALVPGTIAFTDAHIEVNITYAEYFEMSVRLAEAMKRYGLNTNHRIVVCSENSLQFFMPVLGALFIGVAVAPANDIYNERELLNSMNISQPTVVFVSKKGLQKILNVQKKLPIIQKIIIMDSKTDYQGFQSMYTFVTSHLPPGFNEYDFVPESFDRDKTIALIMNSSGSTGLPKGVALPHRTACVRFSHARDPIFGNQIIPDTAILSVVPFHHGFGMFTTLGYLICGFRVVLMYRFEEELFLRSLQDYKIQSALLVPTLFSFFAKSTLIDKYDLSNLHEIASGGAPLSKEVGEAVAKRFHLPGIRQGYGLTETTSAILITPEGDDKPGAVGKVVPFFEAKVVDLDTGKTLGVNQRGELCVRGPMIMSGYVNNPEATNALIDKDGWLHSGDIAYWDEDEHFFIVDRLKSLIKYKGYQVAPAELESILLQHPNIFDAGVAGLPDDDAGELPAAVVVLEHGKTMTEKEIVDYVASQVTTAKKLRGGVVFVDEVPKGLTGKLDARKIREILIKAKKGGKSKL

Sequence of Albumin (Bos taurus) (P02769 whole entry, looked up): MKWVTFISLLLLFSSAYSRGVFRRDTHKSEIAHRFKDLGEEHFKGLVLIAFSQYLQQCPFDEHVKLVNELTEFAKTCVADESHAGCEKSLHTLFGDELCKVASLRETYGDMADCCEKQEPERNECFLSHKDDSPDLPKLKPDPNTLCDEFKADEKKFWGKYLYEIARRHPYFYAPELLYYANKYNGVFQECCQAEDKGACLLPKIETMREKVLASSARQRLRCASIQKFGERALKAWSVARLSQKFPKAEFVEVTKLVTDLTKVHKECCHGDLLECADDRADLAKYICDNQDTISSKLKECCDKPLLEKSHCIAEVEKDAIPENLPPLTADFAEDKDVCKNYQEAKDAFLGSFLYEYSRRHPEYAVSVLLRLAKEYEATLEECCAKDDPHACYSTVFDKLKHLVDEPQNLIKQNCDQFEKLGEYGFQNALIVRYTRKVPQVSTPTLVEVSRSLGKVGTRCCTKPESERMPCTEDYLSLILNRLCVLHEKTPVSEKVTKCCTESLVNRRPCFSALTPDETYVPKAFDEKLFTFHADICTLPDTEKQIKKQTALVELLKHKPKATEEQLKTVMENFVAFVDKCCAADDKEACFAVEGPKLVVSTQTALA
Sequence of Follistatin (Homo sapiens) (P19883 whole entry, looked up): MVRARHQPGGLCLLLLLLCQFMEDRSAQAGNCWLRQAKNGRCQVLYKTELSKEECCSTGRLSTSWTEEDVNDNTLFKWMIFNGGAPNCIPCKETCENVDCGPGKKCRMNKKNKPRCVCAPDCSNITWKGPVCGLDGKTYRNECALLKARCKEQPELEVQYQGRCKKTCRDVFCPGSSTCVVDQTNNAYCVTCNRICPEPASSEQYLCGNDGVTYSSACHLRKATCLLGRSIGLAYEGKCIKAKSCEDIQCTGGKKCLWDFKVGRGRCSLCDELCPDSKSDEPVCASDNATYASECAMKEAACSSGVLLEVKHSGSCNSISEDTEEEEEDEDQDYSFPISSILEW
Sequence of Concanavalin-A (Canavalia ensiformis) (P02866 whole entry, looked up): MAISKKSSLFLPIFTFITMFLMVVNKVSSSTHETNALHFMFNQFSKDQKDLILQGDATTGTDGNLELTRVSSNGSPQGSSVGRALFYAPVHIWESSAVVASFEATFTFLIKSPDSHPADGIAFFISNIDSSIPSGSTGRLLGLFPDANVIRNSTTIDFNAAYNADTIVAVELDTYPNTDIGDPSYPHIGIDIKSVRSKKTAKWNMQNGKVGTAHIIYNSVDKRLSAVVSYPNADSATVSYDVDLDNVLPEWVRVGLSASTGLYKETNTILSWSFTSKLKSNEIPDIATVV
Sequence of Fibroblast growth factor 2 (Homo sapiens) (P09038 whole entry, looked up): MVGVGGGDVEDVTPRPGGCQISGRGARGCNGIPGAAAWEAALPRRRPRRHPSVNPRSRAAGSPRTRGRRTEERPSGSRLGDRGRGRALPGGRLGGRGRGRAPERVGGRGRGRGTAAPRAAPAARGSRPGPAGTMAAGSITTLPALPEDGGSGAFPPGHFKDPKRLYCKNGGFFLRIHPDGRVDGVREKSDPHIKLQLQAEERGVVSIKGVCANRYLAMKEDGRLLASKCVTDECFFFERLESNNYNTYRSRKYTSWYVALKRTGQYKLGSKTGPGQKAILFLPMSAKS
Sequence of Focal adhesion kinase 1 (Homo sapiens) (Q05397 whole entry, looked up): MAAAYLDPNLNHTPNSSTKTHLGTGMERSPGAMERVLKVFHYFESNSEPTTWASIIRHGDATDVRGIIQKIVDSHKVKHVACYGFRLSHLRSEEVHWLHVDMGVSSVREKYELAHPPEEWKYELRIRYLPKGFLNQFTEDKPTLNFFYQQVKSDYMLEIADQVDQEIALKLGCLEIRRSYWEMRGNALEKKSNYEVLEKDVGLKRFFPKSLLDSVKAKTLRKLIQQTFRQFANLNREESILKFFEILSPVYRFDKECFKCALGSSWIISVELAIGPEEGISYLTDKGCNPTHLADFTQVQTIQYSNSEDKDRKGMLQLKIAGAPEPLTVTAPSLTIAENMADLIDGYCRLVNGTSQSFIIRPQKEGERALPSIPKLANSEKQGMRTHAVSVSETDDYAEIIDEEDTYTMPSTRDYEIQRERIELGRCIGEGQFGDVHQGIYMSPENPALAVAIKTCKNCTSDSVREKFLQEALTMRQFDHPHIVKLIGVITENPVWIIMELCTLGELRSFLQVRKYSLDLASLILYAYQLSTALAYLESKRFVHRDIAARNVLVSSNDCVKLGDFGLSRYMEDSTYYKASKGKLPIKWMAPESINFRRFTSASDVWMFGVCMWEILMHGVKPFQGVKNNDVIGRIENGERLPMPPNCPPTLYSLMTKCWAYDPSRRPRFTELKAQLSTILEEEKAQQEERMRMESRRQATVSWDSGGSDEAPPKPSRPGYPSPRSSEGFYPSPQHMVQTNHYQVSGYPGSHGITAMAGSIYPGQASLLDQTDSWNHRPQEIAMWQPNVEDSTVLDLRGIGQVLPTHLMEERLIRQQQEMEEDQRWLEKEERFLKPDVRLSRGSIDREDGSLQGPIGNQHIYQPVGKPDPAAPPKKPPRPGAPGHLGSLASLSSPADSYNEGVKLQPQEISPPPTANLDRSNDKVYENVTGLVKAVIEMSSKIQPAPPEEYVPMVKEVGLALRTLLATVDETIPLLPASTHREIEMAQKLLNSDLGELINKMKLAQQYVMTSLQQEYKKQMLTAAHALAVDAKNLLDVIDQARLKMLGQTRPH

SMILES	composite z-score (Albumin (Bos taurus))	composite Z-score [1]	composite z-score [2]	composite z-score [3]	composite z-score [4]	composite z-score [5]	composite z-score [6]	composite z-score (Sam68 (KHDRBS1))	composite z-score [7]	composite z-score [8]	composite z-score [9]	composite z-score [10]	composite z-score [11]	composite z-score [12]	composite z-score [13]	composite z-score [14]	z-score [15]	composite z-score (Lefty1)	composite z-score [16]	z-score [17]
Cc1cc2c(nc1C)CCCCN2CC(C)ON=C[C@@H](C)[C@H](OCc1ccccc1)C(C)C (stereo not given in full)	-0.256	-0.77 (inactive)	-0.545	-0.237	-0.523	-0.602	-0.708	-0.465	-2.12	-1.34	1.92	-0.598	-0.69	-2.1	-1.88	-1.78	-1.26	-0.913	-0.765	-0.29 (inactive)
O=C1C[C@@H](O)[C@@H](O)[C@@H]2[C@@H]3C(=O)N(c4cccc(Oc5ccccc5)c4)C(=O)[C@@H]3CC[C@H]12	0.332	0.454 (inactive)	-0.085	-0.137	-0.0963	0.104	0.183	0.21	0.455	0.505	-0.0123	0.818	-0.031	0.345	0.505	0.31	1.23	0.471	0.268	-0.275 (inactive)
O=c1n(Cc2cc3c(cc2Cl)OCO3)c(=O)n2n1CC[C@@H]1C(=NOCc3ccccc3)[C@H]3O[C@H]3[C@@H](O)[C@@H]12	0.0524	0.0993 (inactive)	0.106	-0.0495	0.177	0.155	0.708	0.529	0.6	0.223	0.559	0.459	-0.0758	0.623	0.444	0.784	0.679	0.716	0.125	-1.8 (inactive)
